# Measured values published in PubChem BioAssay AID1159580 (chemical genetic matrix, 2015).
# Among all 5,500 compounds or so, about 2,000 (36%) were called active. Inconclusive results (about 18%) are left out. Some of the results follow. Values without a mark were called inactive. No stated cut-off is given here; in the data, active means normalized growth mostly below about 0.91 (no sharp cut-off); inconclusive means no clear call, values can overlap the other calls; inactive means mostly above about 0.92.
# Assay: chemical genetic growth profiling, strain panel (AID 1159580);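 further: tested at 20 µM; growth read once vehicle control cultures reached saturation at 30 °C; 1 = growth at the plate median or of vehicle wells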
# Conditions: growth OD
# [1] = S. cerevisiae deletion strains, locus YDL101C, strain DUN1, stronger effect = lower value
# [2] = S. cerevisiae deletion strains, locus YHR030C, strain SLT2, stronger effect = lower value
# [3] = S. cerevisiae deletion strains, locus YAL013W, strain DEP1, stronger effect = lower value
# [4] = S. cerevisiae deletion strains, locus YBR229C, strain ROT2, stronger effect = lower value
# [5] = S. cerevisiae deletion strains, locus YDR150W, strain NUM1, stronger effect = lower value
# [6] = S. cerevisiae deletion strains, locus YEL061C, strain CIN8, stronger effect = lower value
# [7] = S. cerevisiae deletion strains, locus YGR078C, strain PAC10, stronger effect = lower value
# [8] = S. cerevisiae deletion strains, locus YHR087W, strain rtc3, stronger effect = lower value
# [9] = S. cerevisiae deletion strains, locus YJL187C, strain SWE1, stronger effect = lower value
# [10] = S. cerevisiae deletion strains, locus YJR043C, strain POL32, stronger effect = lower value
# [11] = S. cerevisiae deletion strains, locus YJR075W, strain HOC1, stronger effect = lower value
# [12] = S. cerevisiae deletion strains, locus YLR039C, strain RIC1, stronger effect = lower value
# [13] = S. cerevisiae deletion strains, locus YLR058C, strain SHM2 (second series), stronger effect = lower value
# [14] = S. cerevisiae deletion strains, locus YLR085C, strain ARP6, stronger effect = lower value
# [15] = S. cerevisiae deletion strains, locus YLR262C, strain YPT6, stronger effect = lower value
# [16] = S. cerevisiae deletion strains, locus YML094W, strain GIM5, stronger effect = lower value
# [17] = S. cerevisiae deletion strains, locus YMR219W, strain ESC1, stronger effect = lower value
# [18] = S. cerevisiae deletion strains, locus YMR263W, strain SAP30, stronger effect = lower value
# [19] = S. cerevisiae deletion strains, locus YMR307W, strain GAS1, stronger effect = lower value
# [20] = S. cerevisiae deletion strains, locus YNL153C, strain GIM3, stronger effect = lower value
# [21] = S. cerevisiae deletion strains, locus YNL298W, strain CLA4 (second series), stronger effect = lower value
# [22] = S. cerevisiae deletion strains, locus YNL322C, strain KRE1, stronger effect = lower value
# [23] = S. cerevisiae deletion strains, locus YNR030W, strain Alg12, stronger effect = lower value
# [24] = S. cerevisiae deletion strains, locus YPL055C, strain LGE1, stronger effect = lower value
# [25] = S. cerevisiae deletion strains, locus YPL241C, strain CIN2, stronger effect = lower value
# [26] = S. cerevisiae deletion strains, locus YPR135W, strain CTF4, stronger effect = lower value
compound,measurement,setting,value
Nc1ccccc1C(=O)Nc1cc(C(F)(F)F)cc(C(F)(F)F)c1,normalized growth,"S. cerevisiae deletion strains, locus YAR019C, strain CDC15, stronger effect = lower value",0.957
same,normalized growth,"S. cerevisiae deletion strains, locus YBL105C, strain PKC1, stronger effect = lower value",0.973
same,normalized growth,"S. cerevisiae deletion strains, locus YBR135W, strain CKS1, stronger effect = lower value",0.985
same,normalized growth,"S. cerevisiae deletion strains, locus YBR136W, strain MEC1, stronger effect = lower value",0.946
same,normalized growth,"S. cerevisiae deletion strains, locus YBR160W, strain CDC28, stronger effect = lower value",0.982
same,normalized growth,"S. cerevisiae deletion strains, locus YDL017W, strain CDC7, stronger effect = lower value",0.978
same,normalized growth,"S. cerevisiae deletion strains, locus YDL028C, strain MPS1, stronger effect = lower value",0.943
same,normalized growth,[1],0.937
same,normalized growth,"S. cerevisiae deletion strains, locus YDL108W, strain KIN28, stronger effect = lower value",0.969
same,normalized growth,"S. cerevisiae deletion strains, locus YDL132W, strain cdc53, stronger effect = lower value",0.967
same,normalized growth,"S. cerevisiae deletion strains, locus YDL214C, strain PRR2, stronger effect = lower value",1
same,normalized growth,"S. cerevisiae deletion strains, locus YDR052C, strain DBF4, stronger effect = lower value",0.97
same,normalized growth,"S. cerevisiae deletion strains, locus YDR054C, strain cdc34, stronger effect = lower value",0.96
same,normalized growth,"S. cerevisiae deletion strains, locus YDR226W, strain ADK1, stronger effect = lower value",0.976
same,normalized growth,"S. cerevisiae deletion strains, locus YDR477W, strain SNF1, stronger effect = lower value",0.992
same,normalized growth,"S. cerevisiae deletion strains, locus YER123W, strain YCK3, stronger effect = lower value",0.957
same,normalized growth,"S. cerevisiae deletion strains, locus YER133W, strain GLC7, stronger effect = lower value",1.01
same,normalized growth,"S. cerevisiae deletion strains, locus YFL009W, strain cdc4, stronger effect = lower value",0.968
same,normalized growth,"S. cerevisiae deletion strains, locus YFL029C, strain CAK1, stronger effect = lower value",0.944
same,normalized growth,"S. cerevisiae deletion strains, locus YFR003C, strain YPI1, stronger effect = lower value",0.984
same,normalized growth,"S. cerevisiae deletion strains, locus YFR019W, strain FAB1, stronger effect = lower value",0.986
same,normalized growth,"S. cerevisiae deletion strains, locus YFR028C, strain CDC14, stronger effect = lower value",0.974
same,normalized growth,"S. cerevisiae deletion strains, locus YGR040W, strain KSS1, stronger effect = lower value",1.01
same,normalized growth,"S. cerevisiae deletion strains, locus YGR052W, strain FMP48, stronger effect = lower value",0.921
same,normalized growth,"S. cerevisiae deletion strains, locus YGR092W, strain DBF2, stronger effect = lower value",0.961
same,normalized growth,[2],0.855
same,normalized growth,"S. cerevisiae deletion strains, locus YHR079C, strain IRE1, stronger effect = lower value",0.836
same,normalized growth,"S. cerevisiae deletion strains, locus YHR082C, strain KSP1, stronger effect = lower value",0.851
same,normalized growth,"S. cerevisiae deletion strains, locus YHR205W, strain SCH9, stronger effect = lower value",0.816
same,normalized growth,"S. cerevisiae deletion strains, locus YIL147C, strain SLN1, stronger effect = lower value",0.946
same,normalized growth,"S. cerevisiae deletion strains, locus YJL095W, strain BCK1, stronger effect = lower value",0.844
same,normalized growth,"S. cerevisiae deletion strains, locus YJL128C, strain PBS2, stronger effect = lower value",0.914
same,normalized growth,"S. cerevisiae deletion strains, locus YJL157C, strain FAR1, stronger effect = lower value",1.01
same,normalized growth,"S. cerevisiae deletion strains, locus YJR016C, strain ILV3, stronger effect = lower value",0.943
same,normalized growth,"S. cerevisiae deletion strains, locus YJR066W, strain TOR1 (second series), stronger effect = lower value",0.997
same,normalized growth,"S. cerevisiae deletion strains, locus YJR066W, strain TOR1, stronger effect = lower value",0.903
same,normalized growth,"S. cerevisiae deletion strains, locus YKL048C, strain ELM1, stronger effect = lower value",0.949
same,normalized growth,"S. cerevisiae deletion strains, locus YKL067W, strain YNK1, stronger effect = lower value",0.978
same,normalized growth,"S. cerevisiae deletion strains, locus YKL101W, strain HSL1, stronger effect = lower value",0.957
same,normalized growth,"S. cerevisiae deletion strains, locus YKL193C, strain SDS22, stronger effect = lower value",0.955
same,normalized growth,"S. cerevisiae deletion strains, locus YKL203C, strain TOR2, stronger effect = lower value",1.06
same,normalized growth,"S. cerevisiae deletion strains, locus YLR113W, strain HOG1, stronger effect = lower value",0.762 (active)
same,normalized growth,"S. cerevisiae deletion strains, locus YLR133W, strain CKI1, stronger effect = lower value",0.934
same,normalized growth,"S. cerevisiae deletion strains, locus YLR403W, strain SFP1, stronger effect = lower value",1.02
same,normalized growth,"S. cerevisiae deletion strains, locus YML070W, strain DAK1, stronger effect = lower value",0.933
same,normalized growth,"S. cerevisiae deletion strains, locus YMR001C, strain CDC5, stronger effect = lower value",0.975
same,normalized growth,"S. cerevisiae deletion strains, locus YMR205C, strain PFK2 (second series), stronger effect = lower value",0.947
same,normalized growth,"S. cerevisiae deletion strains, locus YMR277W, strain FCP1, stronger effect = lower value",0.952
same,normalized growth,"S. cerevisiae deletion strains, locus YNL006W, strain LST8, stronger effect = lower value",0.937
same,normalized growth,"S. cerevisiae deletion strains, locus YNL020C, strain ARK1, stronger effect = lower value",0.945
same,normalized growth,"S. cerevisiae deletion strains, locus YNL161W, strain CBK1, stronger effect = lower value",0.971
same,normalized growth,"S. cerevisiae deletion strains, locus YNL183C, strain NPR1, stronger effect = lower value",0.871
same,normalized growth,"S. cerevisiae deletion strains, locus YNL207W, strain RIO2, stronger effect = lower value",0.963
same,normalized growth,"S. cerevisiae deletion strains, locus YNL222W, strain SSU72, stronger effect = lower value",0.977
same,normalized growth,"S. cerevisiae deletion strains, locus YNL307C, strain MCK1 (second series), stronger effect = lower value",0.941
same,normalized growth,"S. cerevisiae deletion strains, locus YOL078W, strain AVO1, stronger effect = lower value",0.961
same,normalized growth,"S. cerevisiae deletion strains, locus YOL136C, strain PFK27, stronger effect = lower value",0.956
same,normalized growth,"S. cerevisiae deletion strains, locus YOR061W, strain CKA2, stronger effect = lower value",0.99
same,normalized growth,"S. cerevisiae deletion strains, locus YOR119C, strain RIO1, stronger effect = lower value",0.981
same,normalized growth,"S. cerevisiae deletion strains, locus YOR231W, strain MKK1, stronger effect = lower value",0.87
same,normalized growth,"S. cerevisiae deletion strains, locus YOR329C, strain SCD5, stronger effect = lower value",0.969
same,normalized growth,"S. cerevisiae deletion strains, locus YPL031C, strain PHO85, stronger effect = lower value",0.991
same,normalized growth,"S. cerevisiae deletion strains, locus YPL153C, strain RAD53, stronger effect = lower value",0.987
same,normalized growth,"S. cerevisiae deletion strains, locus YPL204W, strain HRR25, stronger effect = lower value",0.976
same,normalized growth,"S. cerevisiae deletion strains, locus YPL209C, strain IPL1, stronger effect = lower value",0.952
same,normalized growth,"S. cerevisiae deletion strains, locus YPL256C, strain CLN2, stronger effect = lower value",0.781 (active)
same,normalized growth,"S. cerevisiae deletion strains, locus YPR025C, strain CCL1, stronger effect = lower value",0.985
same,normalized growth,"S. cerevisiae deletion strains, locus YPR106W, strain ISR1, stronger effect = lower value",0.934
same,normalized growth,"S. cerevisiae deletion strains, locus YPR111W, strain DBF20, stronger effect = lower value",0.946
same,normalized growth,"S. cerevisiae deletion strains, strain NNK1, stronger effect = lower value",0.93
same,normalized growth,"S. cerevisiae deletion strains, strain TSCII, stronger effect = lower value",0.974
CCOC(=O)C(O)(c1ccc(N)c(C)c1)C(F)(F)F (configuration not stated),normalized growth,[3],0.995
same,normalized growth,[4],1
same,normalized growth,[1],0.996
same,normalized growth,[5],0.928
same,normalized growth,[6],0.988
same,normalized growth,[7],0.992
same,normalized growth,[2],0.953
same,normalized growth,[8],1.02
same,normalized growth,[9],1
same,normalized growth,[10],0.925
same,normalized growth,[11],0.991
same,normalized growth,[12],0.988
same,normalized growth,[13],1.01
same,normalized growth,[14],0.996
same,normalized growth,[15],1.02
same,normalized growth,[16],0.991
same,normalized growth,[17],0.982
same,normalized growth,[18],0.999
same,normalized growth,[19],0.946
same,normalized growth,"S. cerevisiae deletion strains, locus YNL128W, strain TEP1, stronger effect = lower value",1.01
same,normalized growth,[20],0.993
same,normalized growth,[21],1
same,normalized growth,[22],1
same,normalized growth,[23],1.01
same,normalized growth,[24],0.935
same,normalized growth,[25],0.996
same,normalized growth,[26],0.982
same,normalized growth,"S. cerevisiae strains, strain wild type, stronger effect = lower value",0.981
CCc1cccc(C)c1NC(=O)CC(C)(C)CC(=O)O,normalized growth,[3],0.988
same,normalized growth,[4],0.994
same,normalized growth,[1],1.02
same,normalized growth,[5],0.981
same,normalized growth,[6],0.992
same,normalized growth,[7],0.99
same,normalized growth,"S. cerevisiae deletion strains, locus YGR229C, strain SMI1, stronger effect = lower value",0.992
same,normalized growth,[2],0.989
same,normalized growth,[8],1.01
same,normalized growth,[9],0.996
same,normalized growth,[10],0.995
same,normalized growth,[11],1.01
same,normalized growth,"S. cerevisiae deletion strains, locus YKL190W, strain CNB1, stronger effect = lower value",0.987
same,normalized growth,[12],1.03
same,normalized growth,[13],0.996
same,normalized growth,[14],0.966
same,normalized growth,[15],1.02
same,normalized growth,[16],1.06
same,normalized growth,[17],0.996
same,normalized growth,[18],0.967
same,normalized growth,[19],0.983
same,normalized growth,[20],1.01
same,normalized growth,[21],1.01
same,normalized growth,[22],0.992
same,normalized growth,[23],1
same,normalized growth,[24],1.02
same,normalized growth,[25],1.01
same,normalized growth,[26],1.06
